Methyltransferases: Primary Screen for Target Class Profiling of Small Molecule Inhibitors of Methyltransferases; AID 1745853, 2022; calls only at 40 µM; purified enzyme, MTase-Glo SAH luminescence; active compounds read low; 25,000 tested, 3.9% active; call rule not given here
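Each enzyme was reacted with SAM and its substrate, with compounds tested once at 40 uM; SAH formed was read by MTase-Glo luminescence.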
Numbers without * were called inactive. This is one part of a sample in which hits are shown more often than they occur. % is set by controls: 0 for no effect and ±100 for the full control effect.

Screening O=C(CCc1nnc2n(Cc3ccccc3)c(=O)c3ccccc3n12)NCCc1ccc(Cl)cc1 returned Methyltransferases inactive.
Screening COc1ccc(NC(=O)Cn2nc3n(CC(C)C)c(=O)c4ccccc4n3c2=O)cc1 returned Methyltransferases inactive.
For CCOCCCN1C(=O)c2cc3c(OC)ccc(OC)c3n2CC1(C)C(=O)NC1CCCCCC1 (stereo not drawn) the results were Methyltransferases inactive.
For COC(=O)[C@@H](N)Cc1ccc(O)c(O)c1 the results were Methyltransferases inactive.
Screening CSc1ccc(CCNC(=O)Cn2ccc3cc(S(=O)(=O)N4CCCC4)ccc32)cc1 returned Methyltransferases inactive.
Screening COc1ccccc1CNc1nc2c(S(=O)(=O)c3cc(C)ccc3C)nnn2c2ccccc12 returned Methyltransferases inactive.
For CCCCN1C(=O)c2ccc(-c3ccccc3)n2CC1(C)C(=O)NC1CCCCCCC1 (stereo not drawn) the results were Methyltransferases inactive.
COC(=O)c1cc2n(n1)CC(C)(C(=O)NC1CCC(C)CC1)N(c1ccc(OC)cc1)C2=O (stereo not drawn) was read as Methyltransferases inactive.
O=C(O)/C=C/c1ccc(O)c(O[C@@H]2O[C@H](CO)[C@@H](O)[C@H](O)[C@H]2O)c1 was read as Methyltransferases inactive.
`Fc1ccccc1-c1noc(NCCc2ccc(Cl)cc2)n1` gave Methyltransferases inactive.
`CC1(C(=O)NC2CCCCCCC2)Cn2c(cc3occc32)C(=O)N1Cc1ccccc1F` (stereo not drawn) gave Methyltransferases inactive.
Screening CCc1ccc(CNC(=O)c2cc3n(n2)CC(C)(C(=O)NC2CCCC2)N(C)C3=O)cc1 (stereo not drawn) returned Methyltransferases inactive.
`COc1ccccc1CN1C(=O)c2cc(-c3cccs3)nn2CC1(C)C(=O)NC1CCCCC1` (stereo not drawn) gave Methyltransferases inactive.
Screening CCC(C)NC(=O)c1ccc2c(=O)n(CCC(C)C)c3nn(Cc4ccccc4C)c(=O)n3c2c1 (stereo not drawn) returned Methyltransferases inactive.
`CC(C)CNC(=O)c1ccc2c(=O)n(C(C)C)c3nn(CC(=O)c4ccccc4)c(=O)n3c2c1` gave Methyltransferases inactive.
Screening Cc1c(Cl)cccc1NC(=O)c1ncn2c1C(=O)N(C1CC1)C(C)(C(=O)NCCCOC(C)C)C2 (stereo not drawn) returned Methyltransferases inactive.
For COc1ccccc1CNC(=O)C1(C)Cn2nc(-c3ccccc3)cc2C(=O)N1CCc1ccc(Cl)cc1 (stereo not drawn) the results were Methyltransferases inactive.
`CN(C)CCCCCCNC(=O)c1cccc(-c2cc(O)c3ncccc3c2)c1` gave Methyltransferases active.
For NC(=O)c1cccc2[nH]c(-c3ccc([C@@H]4CCCN4)cc3F)nc12 the results were Methyltransferases active.
Screening CCOC(=O)c1cc2n(n1)CC(C)(C(=O)NC1CCCCC1)N(Cc1ccccc1F)C2=O (stereo not drawn) returned Methyltransferases inactive.
CC(C(=O)NCc1ccc2c(c1)OCO2)n1ccc2cc(S(=O)(=O)N3CCCC3)ccc21 (stereo not drawn) was read as Methyltransferases inactive.
Screening C=C1C(OC2OC(CO)C(O)C(O)C2O)CC2C(C)(C)C(O)CCC2(C)C1CC/C(C)=C\COC(=O)CC(=O)O (stereo not drawn) returned Methyltransferases active.
Screening CC(=O)Nc1cccc(-c2n[nH]c3c2CC(=O)N(CCOc2ccccc2)C3)c1 returned Methyltransferases inactive.
CCOC(=O)c1cc2n(n1)CC(C)(C(=O)NCc1ccc(C)cc1)N(c1ccc(C)cc1C)C2=O (stereo not drawn) was read as Methyltransferases inactive.
CCC1Oc2ccc(NC(=O)Cc3ccc(OC)cc3)cc2CN(Cc2ccc3c(c2)OCO3)C1=O (stereo not drawn) was read as Methyltransferases inactive.
`O=C(c1ccccc1)c1ccc2nc(NC(=O)c3csc(C4CCN(c5ncnc6ccsc56)CC4)n3)[nH]c2c1` gave Methyltransferases active.
For COc1ccc(C(=O)Cn2nc3n(Cc4ccc(C)cc4)c(=O)c4ccccc4n3c2=O)cc1OC the results were Methyltransferases inactive.
For Cc1ccc(C)c(N2C(=O)c3cc4occc4n3CC2(C)C(=O)NC2CCC(C)CC2)c1 (stereo not drawn) the results were Methyltransferases inactive.
CCCC[C@@]1(C2CCCC2)Cc2cc(OCC(=O)O)c(Cl)c(Cl)c2C1=O was read as Methyltransferases active.
`CC1(C(=O)Nc2ccccc2)CN(Cc2ccccc2)Cc2ccc(N3CCOCC3)nc21` (stereo not drawn) gave Methyltransferases inactive.
Screening Cc1cc2c(cc3n2CC(C)(C(=O)NC2CCCCCC2)N(CCCN2CCCCC2)C3=O)o1 (stereo not drawn) returned Methyltransferases inactive.
CCS(=O)(=O)c1cccc(-c2cc(C(=O)NC3CCN(C)CC3)c(C)c3[nH]c4ncc(C)cc4c23)c1 was read as Methyltransferases active.
COc1ccc(-c2nnc3n(Cc4ccccc4)c(=O)c4ccccc4n23)cc1OC was read as Methyltransferases inactive.
For CCCOc1ccc(CN2C(=O)c3cc(C(C)(C)C)nn3CC2(C)C(=O)NC2CCCCC2)cc1 (stereo not drawn) the results were Methyltransferases inactive.
Screening CCOC(=O)c1cc2n(n1)CC(C)(C(=O)NC1CCCCC1)N(Cc1ccc(Cl)cc1)C2=O (stereo not drawn) returned Methyltransferases inactive.
Screening CC1CCC2(CO)C(C(=O)O)=CCCC2C1(C)CCc1ccoc1 (stereo not drawn) returned Methyltransferases active.
C[C@@H]1O[C@@H](OC[C@H]2O[C@@H](OCCc3ccccc3)[C@H](O)[C@@H](O)[C@@H]2O)[C@H](O)[C@H](O)[C@H]1O was read as Methyltransferases inactive.
For COc1ccc(OC)c(CCNC(=O)CCc2nnc3n(Cc4ccc(Cl)cc4)c(=O)c4ccccc4n23)c1 the results were Methyltransferases inactive.
Screening C=C1CC[C@@H](O)[C@]2(C)C[C@H]3OC(=O)C(=C)[C@H]3CC12 (stereo partly drawn) returned Methyltransferases inactive.
Screening COc1ccc(NC(=O)CSc2nnc3n(CC(C)C)c(=O)c4cc(F)ccc4n23)cc1OC returned Methyltransferases inactive.
Screening CCC(C)NC(=O)Cn1nc2n(Cc3ccc(C)cc3)c(=O)c3ccc(C(=O)NC(C)C)cc3n2c1=O (stereo not drawn) returned Methyltransferases inactive.
`CC1CC(C)CN(C(=O)Cn2c(=O)oc3cc(S(=O)(=O)NC4CCCC4)ccc32)C1` (stereo not drawn) gave Methyltransferases inactive.
COc1ccc(-c2nnc3n(Cc4ccc(F)cc4)c(=O)c4ccccc4n23)c(OC)c1 was read as Methyltransferases inactive.
`CC(C(=O)NCc1cccs1)n1ccc2cc(S(=O)(=O)N3CCCC3)ccc21` (stereo not drawn) gave Methyltransferases inactive.
`CC(=O)N[C@@H](CS)C(=O)O` gave Methyltransferases inactive.
`COc1ccccc1CNC(=O)c1cc2n(n1)CC(C)(C(=O)NCc1ccccc1)N(C)C2=O` (stereo not drawn) gave Methyltransferases inactive.
For CC1(C(=O)NC2CCCCC2)Cn2c(nc3ccccc32)C(=O)N1Cc1cccnc1 (stereo not drawn) the results were Methyltransferases inactive.
CCCn1cc(C(=O)N2C[C@@H](N(C)C)[C@H](c3ccc(C)cc3)C2)c(C)n1 was read as Methyltransferases inactive.

Screening results (PubChem)
